Measured values: PubChem BioAssay (Tox21)
Inconclusive results are not listed. Activity calls are given as the source filed them. Unless noted, the call rests on the fitted dose curve.

Key:
[1] = target: Thyrotropin receptor (Homo sapiens) (UniProt P16473); test: qHTS assay to identify small molecule agonists of the thyroid stimulating hormone receptor (TSHR) signaling pathway (AID 1224843); further: nearly all actives have a fitted effect of over 45% in size
Summary of the method: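 Agonist-mode screen: TSHR HEK293 cells received test chemicals for half an hour at room temperature, then HTRF cAMP detection reagents for one hour prior to fluorescence measurement. Each chemical ran as a 15-concentration series, triplicated.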

[2] = qHTS assay to identify small molecule agonists of the hypoxia (HIF-1) signaling pathway - cell viability counter screen (AID 1224844); further: nearly all actives have a fitted effect of over 50% in size
Summary of the method: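 In this counter screen, HRE-bla ME-180 cell viability after 17 hrs of compound exposure at 37C was read by CellTiter-Glo luminescence, multiplexed with the beta-lactamase reporter measurement.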

[3] = qHTS assay to identify small molecule agonists of H2AX (AID 1224845; active means well fitted activation curve with a large enough effect in the signal ratio in the repeat runs, not every such curve was filed as active; the % refers to the signal ratio)
Summary of the method: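 Wild-type CHO-K1 cells, plated overnight, exposed 3hr at 37C to 15 concentrations (0.76% DMSO final). Lysed, then HTRF anti-pH2AX (S139) cryptate and anti-H2AX-d2 antibodies, 24 hr room temperature; 665/620 nm emission read.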

[4] = qHTS assay to identify small molecule agonists of H2AX - cell viability counter screen (AID 1224847); further: top concentration of the series differs between compounds; nearly all actives have a fitted effect of over 30% in size
Summary of the method: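 We seed wild-type CHO-K1 cells overnight, treat them for 3 hr at 37C with compounds in 15-concentration series, and quantify remaining viability by CellTiter-Glo luminescence.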

[5] = qHTS RealTime-Glo MT Cell Viability Assay in HepG2 cells - 24 hour (AID 1224867; active means well fitted curve in the direction sought with a large enough effect in the repeat runs; an effect the other way counts as inactive or inconclusive; further: nearly all actives have a fitted effect of over 50% in size)
Summary of the method: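 HepG2 cells (600/well) were dispensed with RealTime-Glo reagents, incubated 5 h at 37 °C, then treated with compounds in DMSO for up to 40 h. Nonlytic NanoLuc luminescence reflecting viable cells was read at each stated time point.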

[6] = qHTS RealTime-Glo MT Cell Viability Assay in HEK293 cells - 32 hour (AID 1224868; active means well fitted curve in the direction sought with a large enough effect in the repeat runs; an effect the other way counts as inactive or inconclusive; further: top concentration of the series differs between compounds; nearly all actives have a fitted effect of over 50% in size)
Summary of the method: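 HEK293 cells seeded with NanoLuc/prosubstrate reagent, rested 5 h at 37 C, then dosed and kept at 37 C up to 40 h. Nonlytic real-time luminescence from viable cells read at 0, 8, 16, 24, 32 and 40 h.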

[7] = A CellTox Green Cytotoxicity Assay to monitor cytotoxicity in HEK293 cells - 0 hour (AID 1224869; active means well fitted curve in the direction sought with a large enough effect in the repeat runs; an effect the other way counts as inactive or inconclusive; further: nearly all actives have a fitted effect of over 50% in size)
Summary of the method: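 Real-time, in one plate: 600 HEK293 cells/well with dead-cell DNA dye, pinned compound after 5 h, 37 C incubation over 40 h; viable cells give no appreciable fluorescence.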

[8] = qHTS assay to identify small molecule agonists of the hypoxia (HIF-1) signaling pathway (AID 1224846; active means well fitted activation curve with a large enough effect in the signal ratio in the repeat runs, not every such curve was filed as active; the % refers to the signal ratio)
Summary of the method: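 ME-180 HRE-bla reporter cells; compounds in DMSO, 17 h at 37C; read-out beta-lactamase via CCF4-AM FRET.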

[9] = qHTS assay to identify small molecule antagonists of the estrogen related receptor (ERR) signaling pathway from Tox21 library (AID 1224848; active means well fitted curve in the direction sought with a large enough effect in the repeat runs; an effect the other way counts as inactive or inconclusive; further: nearly all actives have a fitted effect of over 50% in size)
Summary of the method: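 Quantitative high-throughput format: ERR reporter cells (2,000/well) pre-incubated 6 h, treated 18 h at 37 C with compounds in DMSO alongside positive and negative controls, then read by ONE-Glo luminescence.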

[10] = qHTS assay to identify small molecule agonists of the estrogen related receptor (ERR) signaling pathway from Tox21 library (AID 1224849); conditions: ERR reporter cell line, ONE-Glo luciferase, 18 h; at 92.4 µM (top of the series) unless noted; further: nearly all actives have a fitted effect of over 15% in size
Summary of the method: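 Luciferase activity in ERR pathway reporter cells served as the agonist readout; exposure lasted 18 h at 37 C, with ONE-Glo detection after 30 min at room temperature.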
On the % scale 0 is the no-effect control and ±100 the full control effect.

Thyrotropin receptor (Homo sapiens), sequence (P16473 whole entry, looked up): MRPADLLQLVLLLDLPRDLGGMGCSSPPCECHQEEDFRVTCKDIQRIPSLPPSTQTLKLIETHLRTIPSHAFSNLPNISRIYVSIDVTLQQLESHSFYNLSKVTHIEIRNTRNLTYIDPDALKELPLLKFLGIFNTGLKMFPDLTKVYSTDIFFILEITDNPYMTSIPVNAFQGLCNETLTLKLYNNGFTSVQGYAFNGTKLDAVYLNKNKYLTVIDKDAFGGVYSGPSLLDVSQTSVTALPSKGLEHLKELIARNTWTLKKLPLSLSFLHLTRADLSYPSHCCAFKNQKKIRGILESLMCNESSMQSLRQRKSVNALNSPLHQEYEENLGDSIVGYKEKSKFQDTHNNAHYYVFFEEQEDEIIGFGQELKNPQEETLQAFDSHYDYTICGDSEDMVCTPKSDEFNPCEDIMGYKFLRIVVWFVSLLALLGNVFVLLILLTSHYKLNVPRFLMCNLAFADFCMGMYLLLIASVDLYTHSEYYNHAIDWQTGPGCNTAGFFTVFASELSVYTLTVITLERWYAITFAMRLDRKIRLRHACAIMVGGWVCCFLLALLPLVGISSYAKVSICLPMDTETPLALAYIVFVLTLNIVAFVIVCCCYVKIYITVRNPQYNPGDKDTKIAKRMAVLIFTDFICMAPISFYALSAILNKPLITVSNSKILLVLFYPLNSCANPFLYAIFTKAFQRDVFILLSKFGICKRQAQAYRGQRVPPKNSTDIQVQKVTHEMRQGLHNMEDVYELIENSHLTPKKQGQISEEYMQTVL

CN1C(C)(C)CCCC1(C)C
inactive: Potency [1] | outcome [2] | outcome [3] | Potency [4] | outcome [5] | Potency [6] | outcome [7]

NS(=O)(=O)c1ccc(NC(=O)CCC(=O)O)cc1
inactive: Potency [1] | outcome [2] | outcome [3] | Potency [4] | outcome [5] | Potency [6] | outcome [7]

Cc1cccc2nccnc12
inactive: Potency [1] | outcome [2] | outcome [3] | outcome [8] | outcome [5] | Potency [6] | outcome [7]

C=C(C)C(=O)OCCOP(=O)(O)OCCOC(=O)C(=C)C
inactive: Potency [1] | outcome [2] | outcome [3] | Potency [4] | Potency [9] | activity change, positive = activation [10] 5.76% | outcome [5] | Potency [6] | outcome [7]

CC(=O)CCCCn1c(=O)c2c(ncn2C)n(C)c1=O
inactive: Potency [1] | outcome [2] | outcome [3] | Potency [4] | Potency [9] | activity change, positive = activation [10] -5.11% [at 42.5 µM] | outcome [5] | Potency [6] | outcome [7]

CCCCNC1CC(C)(C)NC(C)(C)C1
inactive: Potency [1] | outcome [2] | outcome [3] | outcome [8] | Potency [9] | activity change, positive = activation [10] 8.08% | outcome [5] | Potency [6] | outcome [7]

CCCCC(CC)COCCO (configuration not stated)
inactive: Potency [1] | outcome [2] | outcome [3] | Potency [4] | Potency [9] | activity change, positive = activation [10] 5.52% | outcome [5] | Potency [6] | outcome [7]

O=S(=O)(O)CCN1CCN(CCO)CC1
inactive: Potency [1] | outcome [2] | outcome [3] | Potency [4] | activity change, positive = activation [10] 9.7% | outcome [5] | outcome [7]

COCCOCCOCCOCCOCCO
inactive: Potency [1] | outcome [2] | outcome [3] | Potency [4] | activity change, positive = activation [10] 2.08% | outcome [5] | outcome [7]

Cc1ccsc1/C=C/C1=NCCCN1C
inactive: Potency [1] | outcome [2] | outcome [3] | Potency [4] | activity change, positive = activation [10] -1.39% [at 42.5 µM] | outcome [5] | Potency [6] | outcome [7]

COc1ccc(C2CNC(=O)C2)cc1OC1CCCC1 (configuration not stated)
inactive: Potency [1] | outcome [2] | outcome [3] | Potency [4] | Potency [9] | activity change, positive = activation [10] -4.57% [at 42.5 µM] | outcome [5] | Potency [6] | outcome [7]

O=C(NCC(O)CO)c1c(I)c(C(=O)NCC(O)CO)c(I)c(N(CCO)C(=O)CO)c1I (configuration not stated)
inactive: Potency [1] | outcome [2] | outcome [3] | Potency [4] | Potency [9] | activity change, positive = activation [10] 5.02% [at 42.5 µM] | outcome [5] | Potency [6] | outcome [7]

N[C@@H](COP(=O)(O)O)C(=O)O
inactive: activation [1] 7.34% [at 19 µM] | activity change, negative = cytotoxicity [2] -1.64% [at 15.8 µM] | activation (H2AX phosphorylation) [3] -3.89% [at 31.6 µM] | activity change, negative = cytotoxicity [4] -1.2% [at 31.6 µM] | activity change, negative = cytotoxicity [5] 0.52% [at 15.8 µM] | activity change, negative = cytotoxic [6] 2.67% [at 15.8 µM] | cytotoxicity [7] -3.53% [at 15.8 µM]

C[C@@H](O)[C@H]1C(=O)N2C(C(=O)O)=C(SCCN=CN)C[C@H]12
inactive: Potency [1] | outcome [2] | outcome [3] | Potency [4] | activity change, positive = activation [10] 5.47% [at 42.5 µM] | outcome [5] | Potency [6] | outcome [7]

Cc1ccccc1OCC(O)CO (configuration not stated)
inactive: Potency [1] | outcome [2] | outcome [3] | Potency [4] | Potency [9] | activity change, positive = activation [10] 1.39% [at 42.5 µM] | outcome [5] | Potency [6] | outcome [7]

CC(C)C(=O)OCCc1ccccc1
inactive: Potency [1] | outcome [2] | outcome [3] | Potency [4] | outcome [5] | Potency [6] | outcome [7]

CCCCCOC(=O)CCC
inactive: Potency [1] | outcome [2] | outcome [3] | outcome [8] | Potency [9] | activity change, positive = activation [10] 10.4% | outcome [5] | Potency [6] | outcome [7]

C[C@H](CCC(=O)O)[C@H]1CC[C@H]2[C@@H]3C(=O)C[C@@H]4CC(=O)CC[C@]4(C)[C@H]3CC(=O)[C@]12C
inactive: Potency [1] | outcome [2] | outcome [3] | Potency [4] | Potency [9] | activity change, positive = activation [10] -0.444% [at 42.5 µM] | outcome [5] | Potency [6] | outcome [7]

COc1ccc2nc(SCc3ncc(C)c(OC)c3C)[nH]c2c1
inactive: Potency [1] | outcome [2] | outcome [3] | Potency [4] | Potency [9] | activity change, positive = activation [10] -13.6% [at 42.5 µM] | outcome [5] | outcome [7]

CO[C@@H]1[C@@H](OC(N)=O)[C@@H](O)[C@H](Oc2ccc3c(O)c(NC(=O)c4ccc(O)c(CC=C(C)C)c4)c(=O)oc3c2C)OC1(C)C
inactive: Potency [1] | outcome [2] | outcome [3] | Potency [4] | activity change, positive = activation [10] -2.51% [at 42.5 µM] | outcome [5] | Potency [6] | outcome [7]

O=C(CCNNC(=O)c1ccncc1)NCc1ccccc1
inactive: Potency [1] | outcome [2] | outcome [3] | Potency [4] | outcome [5] | Potency [6] | outcome [7]

COC(=O)CCCCCCCC(=O)OC
inactive: Potency [1] | outcome [2] | outcome [3] | Potency [4] | Potency [9] | activity change, positive = activation [10] 1.98% | Potency [6] | outcome [7]
